Screens as filed in PubChem.
Most compounds without a hit are left out; they make up all but 20% or so of the library.
Shiga toxin inh – A qHTS for Small Molecule Inhibitors of Shiga Toxin; Vero cells, Shiga toxin protein synthesis inhibition reporter; hit rate 9.2% among 290,000; AID 2315, 2010; inhibition, % at 38.7 µM; in the data active = inhibition mostly above about 28%, no sharp cut-off; inactive = mostly below about 43%
Pf growth 96h – Primary qHTS for delayed death inhibitors of the malarial parasite plastid, 96 hour incubation. hit rate 6.9% among 320,000. Potency, µM (doses to about 28.7 µM), usual class: inhibitors. P. falciparum luciferase reporter growth, 96 h. AID 504834, 2011
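Luminescence readout: decreased luciferase signal marks inhibited growth of reporter-expressing P. falciparum in infected red cells (2% hematocrit, 0.05% parasitemia final), exposed to compound two generations (96 h, 37 C, 5% CO2).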
Cycloheximide cs – Cycloheximide Counterscreen for Small Molecule Inhibitors of Shiga Toxin; hit rate 12% among 300,000; max response, %; cell reporter, cycloheximide protein synthesis inhibition counterscreen; AID 2314, 2010; in the data active = max response mostly above about 13%, no sharp cut-off; inactive = mostly below about 14%; also: read at 38.3 µM for the half of the compounds with a filed dose
HCMV antiviral – qHTS Assay for inhibitors of the human cytomegalovirus (HCMV); HFF cells, HCMV-luciferase reporter, 72 h; active compounds read low; activity change, negative = inhibition, % at 57.5 µM; hit rate 4.5% among 410,000; AID 1259415, 2018; in the data active = activity change below about -60%; inconclusive = no clear call, values can overlap the other calls; inactive = above about -39%
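HFF cells seeded 16 h at 37C, treated with compounds, infected with luciferase-reporter HCMV at MOI 1 PFU/cell; luciferase read at 72 h post infection, normalized to buffer-only and Salinomycin controls.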
Pf growth 48h – Primary qHTS for delayed death inhibitors of the malarial parasite plastid, 48 hour incubation | P. falciparum luciferase growth in erythrocytes, 48 h | Potency, µM (highest dose often 28.7 µM), hits mostly inhibitors | hit rate 5.9% among 310,000 | AID 504832, 2011
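Parasite viability was followed by luminescence of a genomically integrated firefly luciferase. Cultures held 0.1% parasitemia at 2% hematocrit (final), incubated under 5% CO2 at 37 C.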
Hits are given with their value; 0 = inactive; ? = inconclusive; - = no result given; + = active, no number. Unless noted, calls follow the shape of the dose curve; as a rule, active = well fitted inhibition curve with a large enough effect; inconclusive = small, poorly fitted or top-dose-only effect, or another doubt; inactive = no such curve, though single readings can be large or run the other way.

SMILES | Shiga toxin inh | Pf growth 96h | Cycloheximide cs | HCMV antiviral | Pf growth 48h
c1ccc2c(c1)oc1c(N3CCOCC3)ncnc12 | 0 | ? | 9.8 | 0 | 0
Cc1ccc(OCC(=O)Nc2ccc(S(=O)(=O)N3CCN(C)CC3)cc2)cc1 | 0 | ? | 0 | 0 | ?
CCn1nc(C)c2c(-c3ccccc3)cc(=O)n(C(C)C(=O)NCc3cccc(OC)c3)c21 (stereo not given) | - | - | - | 0 | -
COc1cc(OC)c(N(C)S(=O)(=O)c2cccc(C(=O)NC(C)C3CC4CCC3C4)c2)cc1Cl (stereo not given) | 0 | 2.6µM | 0 | 0 | 0
CC(C)c1ccc(C(=O)Nc2cccc3cccnc23)cc1 | - | - | - | 0 | -
CCOc1ccc(S(=O)(=O)NCCc2sc3nc(-c4ccc(C)cc4)nn3c2C)cc1 | - | - | - | 0 | -
Cc1nc(CCNC(=O)c2cccs2)cs1 | 0 | - | 0 | 0 | 0
Cc1nc2c(c(=O)c3ccccc3n2C)c(=O)n1-c1ccccc1 | 0 | ? | 0 | 0 | ?
CNC(=O)c1c(NC(=O)c2cc(-c3cc(C)c(C)cc3O)n[nH]2)sc2c1CCCC2 | 0 | ? | 0 | - | 0
COc1cccc(C2CCCN2Cc2nc(-c3cnccn3)no2)c1 (stereo not given) | 0 | 0 | 0 | 0 | 13µM
Cc1ccc(C)c2c1cc(C)c1nnc(SCC(=O)N3CCCc4ccccc43)n12 | 0 | 0 | 0 | ? | 0
CCCN1C(=O)/C(=C/c2ccc3c(c2)OCO3)NC1=S | 0 | 9.3µM | 0 | 0 | 0
CCOC(=O)c1c(CSc2ccccc2)n(C)c2cc(Br)c(OC)c(O)c12 | 0 | ? | 0 | 0 | ?
COc1ccc(OC)c(Nc2nc(NCCCN(C)C)nc(N)c2[N+](=O)[O-])c1 | 0 | 12µM | 0 | 0 | 13µM
COCOCCn1cc(CN2CCS(=O)(=O)N(Cc3ccc(-c4ccc(Cl)cc4)cc3)C(CC(C)C)C2=O)nn1 (stereo not given) | - | - | - | 0 | -
c1ccc(-c2ccccc2-n2cnnn2)cc1 | 0 | - | 0 | ? | 0
COc1ccc(NC(C)=[N+](C)CCNS(=O)(=O)c2ccc(Cl)cc2)cc1 | 0 | 0 | 0 | 0 | 0
O=S(=O)(Nc1ccc(-c2cn3cccnc3n2)cc1)c1ccccc1 | 0 | 0 | 0 | 0 | ?
Cc1nc2ccccc2c(=O)n1/N=C/c1c(O)ccc2ccccc12 | 0 | ? | 0 | 0 | ?
CNC(=S)N(CCc1c(C)[nH]c2ccc(C)cc12)Cc1cc(OC)c(OC)c(OC)c1 | 0 | 10.4µM | 0 | 0 | 0
CCOC(=O)/C=C/C(=O)OCC(=O)Nc1cccc(Cl)c1Cl | 0 | 0 | 0 | 0 | 0
Cc1cc(C)cc(NC(=O)C(=O)NCC(c2cccnc2)N2CCc3ccccc32)c1 (stereo not given) | - | - | - | 0 | -
CCC1(c2ccc(Cl)cc2)NC(=S)N(c2ccccc2)N1 (stereo not given) | 0 | 0 | 13.8 | 0 | 0
CN(C)c1ccc(/C=N/NC(=O)c2cc(-c3ccc4c(c3)OCO4)n[nH]2)cc1 | 59.8 | 0 | 31.1 | 0 | 0
COc1cc(/C=N/Nc2nncc3ccccc23)cc(OC)c1OC | 87.4 | 0 | 39.4 | 0 | 0
SMILES | Shiga toxin inh | Pf growth 96h | Cycloheximide cs | HCMV antiviral | Pf growth 48h
Nc1nc(COC(=O)CCC(=O)c2ccccc2)nc(Nc2ccccc2)n1 | - | ? | - | 0 | 0
CC(=O)c1ccc(OCCCC(=O)Nc2cccc(S(=O)(=O)N3CCCCCC3)c2)cc1 | - | - | - | 0 | -
CC(Sc1nnc(NC2CCCCC2)s1)C(=O)Nc1ccc2c(c1)C(=O)c1ccccc1C2=O (stereo not given) | 76 | 0 | 26 | 0 | 0
COc1ccc(S(=O)(=O)N2CCN(C(=O)COc3ccc(C)c(C)c3)CC2)cc1OC | 0 | 0 | 0 | 0 | 10.4µM
Fc1ccccc1OCCn1c(=S)[nH]c2ccccc21 | 28 | ? | 24 | 0 | 0
CCNc1nc(NCC)nc(N/N=C/c2cc(OC)c(OC)c(OC)c2)n1 | 0 | 0 | 0 | 0 | ?
COc1ccc(C2C3=C(CCCC3=O)Nc3ccc4ncccc4c32)cc1OC (stereo not given) | 0 | 0.294µM | 35.0 | 0 | 0
O=C(CNS(=O)(=O)c1ccccc1)Nc1ccc2c(c1)OCO2 | 0 | 0 | 0 | 0 | 0
CC1CCCN(c2ncnc3c2cnn3-c2ccc(F)cc2)C1 (stereo not given) | - | - | - | -80 | -
CCCC(C(=O)NCc1ccco1)N(C(=O)CNS(=O)(=O)c1ccc(Cl)cc1)C1CCCC1 (stereo not given) | 0 | 0 | 0 | 0 | 11.7µM
N#CC(c1ccc(Cl)cc1)c1ccc2c(C(F)(F)F)cc(C(F)(F)F)nc2n1 (stereo not given) | 0 | 2.62µM | 0 | -106.5 | -
O=C(Nc1ccc(F)cc1)c1cccc(C(=O)Nc2ccc(F)cc2)c1 | 0 | 0 | 0 | 0 | 0
COc1ccccc1NS(=O)(=O)c1cc([N+](=O)[O-])ccc1N/N=C/c1c[nH]c2ccccc12 | 0 | - | 0 | 0 | ?
CCC(C)(C)C1CCc2c(sc(N)c2C(N)=O)C1 (stereo not given) | 0 | 0 | 0 | -76 | 0
COc1ccc(NC(=O)CCc2c(C)nn(-c3ccc(N4CCOCC4)nn3)c2C)cc1 | 0 | ? | 0 | 0 | 0
c1ccc2c(c1)NC1(CCCCCC1)n1c-2nc2ccccc21 | 77 | - | 34 | 0 | 0
COc1ccc(CNC(=O)C2CCN(C(=O)N3CCOc4ccc(Cl)cc43)CC2)cc1 | - | - | - | 0 | -
COc1cccc(CC(=O)Nc2cc(S(=O)(=O)N3CCOCC3)ccc2OC)c1 | - | ? | - | 0 | 0
Cc1cccc(C(=O)N2c3ccccc3C(=O)OC2c2ccc3c(c2)OCO3)c1 (stereo not given) | 0 | 0 | 21 | 0 | 0
Clc1ccc(COn2c(-c3ccc(Cl)cc3)nc3ccccc32)cc1 | 0 | ? | 0 | 0 | ?
O=C(O)c1cccc(NS(=O)(=O)c2ccc(S(=O)(=O)N3CCOCC3)cc2)c1 | 0 | 0 | 0 | -76 | 0
Cc1cccc(Nc2nnc(SCC(=O)NC(=O)CN3CCCC3=O)s2)c1 | - | 0 | - | 0 | 0
Nc1nnc(CSc2ccc(Cl)cc2)s1 | 0 | ? | 50 | 0 | 0
Cc1c(CC(=O)NCCc2ccc(Cl)cc2)c(=O)oc2c(C)c3occ(C(C)(C)C)c3cc12 | - | - | - | -68 | -
CCCn1c(O)c(C=Nc2ccccc2)sc1=S | 44 | ? | 36 | 0 | 0
SMILES | Shiga toxin inh | Pf growth 96h | Cycloheximide cs | HCMV antiviral | Pf growth 48h
CCN1CCN(Cc2nnc(-c3ccccc3)o2)CC1 | 0 | 0 | 0 | 0 | 0
C=CCN1CC[C@]23c4c5ccc(O)c4O[C@H]2/C(=N/NC(=O)c2ccccc2)CC[C@@]3(O)[C@H]1C5 | - | - | - | -63.7 | -
O=C(c1cc2ccccc2oc1=O)N(Cc1ccccc1)C1CCS(=O)(=O)C1 (stereo not given) | + | 0 | 40 | 0 | 0
O=C(CSc1nc2ccccc2s1)N1c2ccccc2Sc2ccc(Cl)cc21 | 0 | 5.9µM | 0 | 0 | ?
C=CCNC(=S)N/N=C/c1ccc(-c2cc(Cl)ccc2Cl)o1 | 0 | 0 | 0 | ? | ?
COc1ccc(C2=NN(S(C)(=O)=O)C(c3cccs3)C2)cc1OC (stereo not given) | 66 | ? | 44 | 0 | 0
OC(CN1CCCCC1)CN(c1ccccc1)c1ccccc1 (stereo not given) | 0 | 9.3µM | 0 | 0 | -
CC(=O)c1cccc(N(C(=O)Cn2nnc3ccccc32)C(C(=O)NCC2CCCO2)c2ccc(N3CCOCC3)cc2)c1 (stereo not given) | 0 | 0 | 0 | 0 | 0
CN(C)CCCNc1oc(-c2ccc(Cl)cc2)nc1C#N | 0 | ? | 0 | 0 | ?
